# eIF4H inh: inhibitors of RNA binding by human eIF4H; eIF4H fluorescence polarization binding assay; inhibition, % at 35 µM; 290,000 tested, 0.94% active; AID 2012;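 further: calls also rest on retests at 20 µM and on dose response follow-up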
# eIF4E-4G inh: eIF4E/eIF4G interaction inhibition in translation initiation; P63073+Q04637; TR-FRET eIF4E-eIF4GI(517-606) binding, 2 h; inhibition, % at 21.7 µM; 220,000 tested, 0.37% active; AID 782;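 active means inhibition above about 30%, limit read from the data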;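 further: 0% = full FRET control wells and 100% = background wells lacking eIF4GI fragment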
# MLLE-PAM2 inh: blocks PAM2 peptide binding to the PABP1 MLLE domain; P11940; GST-MLLE / FITC-PAM2 fluorescence polarization; inhibition, % at 20 µM; 360,000 tested, 0.36% active; in the data active means inhibition above about 35%, passing the limit was not always enough;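 further: plate controls were DMSO wells with GST-MLLE for no effect and wells lacking GST-MLLE protein for full effect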
# PABP polyA inh: blocks human PABP binding to poly(A) RNA; P11940; fluorescence polarization; calls only at 35 µM; 290,000 tested, 1% active;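 further: calls also rest on retests at 20 µM and on dose response follow-up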
# 14-3-3 Bad inh: disrupts binding of bovine 14-3-3 zeta to phospho-Bad peptide; P63103; TR-FRET 14-3-3zeta/Dy647-pBad peptide displacement, 1 h; inhibition, % at 21.7 µM; 220,000 tested, 0.71% active;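 active means inhibition above about 70%, limit read from the data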;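 further: 0% = full 14-3-3 plus peptide FRET controls and 100% = background without 14-3-3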
# Target sequence (P63103 whole entry, looked up): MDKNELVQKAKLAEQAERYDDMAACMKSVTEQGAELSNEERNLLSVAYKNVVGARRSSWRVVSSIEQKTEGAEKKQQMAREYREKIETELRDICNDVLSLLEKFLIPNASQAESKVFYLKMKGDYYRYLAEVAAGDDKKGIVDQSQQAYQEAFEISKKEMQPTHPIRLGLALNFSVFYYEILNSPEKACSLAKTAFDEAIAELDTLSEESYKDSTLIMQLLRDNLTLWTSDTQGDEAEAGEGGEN
# Active calls of the source: *; i = inactive; ? = inconclusive; nt = not tested or not shown; + = active, no number; [ ] = remark or other dose. An excerpt weighted towards active compounds, which were near 1.9% of everything screened. Unless noted, how the calls were made is not given here.
SMILES,eIF4H inh,eIF4E-4G inh,MLLE-PAM2 inh,PABP polyA inh,14-3-3 Bad inh
O=C(c1ccccc1)N1CCN(C2CCCCCC2)CC1,1.9,6.5,-1.4,i,72.3*
CC(Oc1ccccc1Cl)C(=O)Nc1ccc(S(=O)(=O)N2CCN(C)CC2)cc1 (centres undefined),nt,nt,39.6*,nt,nt
O=S(=O)(Nc1cc(Sc2ncn[nH]2)c(O)c2ccccc12)c1ccccc1,-1.9,26.6,-60.5,i,70.6*
Cc1ccc2oc(Nc3nc(-c4ccccc4)cc(=O)[nH]3)nc2c1,1.1,22.8,nt,i,87.9*
O=S1(=O)CCN(CCCCc2ccccc2)CC1,nt,nt,-7.7,nt,nt
N#C/C(=C\c1c(N2CCC(C(N)=O)CC2)nc2ccccn2c1=O)C(=O)NCc1ccco1,62.2*,2.4,-6.8,+,-6.1
Nc1c(-c2ccccc2)nc(Cl)nc1-c1ccccc1,-6.2,0.4,10.2,i,5.0
O=[N+]([O-])c1ccc(CN2CCN(c3ccccc3)CC2)o1,7.1,nt,-6.1,i,nt
Cc1cccn2c(=O)c3cc(C(=O)NCc4ccco4)c(=N)n(CCOCCO)c3nc12,nt,-7.3,58.4*,nt,-8.9
O=C(CCCN1C(=O)c2ccccc2C1=O)Nc1nnc(C2CC2)s1,+,2.8,-28.2,+,-8.0
S=c1[nH]nc(NCCCN2CCOCC2)s1,-10.2,42.1*,4.3,i,0.0
CCCCc1ccc(NC(=O)CC(C)(C)C)cc1,98.0*,2.3,1.6,+,-0.1
CN=c1scc(-c2ccc(F)cc2)n1/N=C/c1ccc(O)c(O)c1,3.6,-3.8,-40.0,i,-21.6
Cc1ccc(NC(=O)Nc2sc(=S)n(C)c2C)cc1,3.3,1.4,-55.3,i,14.8
CC1CCCCC1NC(=O)CSc1nnc(COc2ccc(Cl)cc2)o1 (centres undefined),-13.5,nt,-4.5,i,nt
C[C@H](CO)N1C[C@H](C)[C@@H](CN(C)Cc2cccc(O)c2)OCc2cnnn2CCCC1=O,nt,nt,13.7,nt,nt
CC1(C(=O)NNC(=O)c2ccc(=O)oc2)CC1Br (centres undefined),82.0,-0.5,-7.5,+,-19.8
Cc1ccccc1C(=O)NNC(=O)c1cc(N)cc([N+](=O)[O-])c1,2.9,8.8,14.9,i,1.8
CCCCCCN1C[C@@H](O)[C@H](n2cc(COC(=O)c3ccccc3)nn2)C[C@@H]1c1ccc(C)cc1,nt,nt,8.5,nt,nt
CCCCCCCCCCCCCCCCn1cc[n+](C)c1,34.0,43.2*,-10.3,i,94.9*
NCCCC[C@@H]1NC(=O)c2cc([N+](=O)[O-])cc(I)c2SC[C@@H](C(N)=O)NC(=O)[C@H](Cc2ccc(O)cc2)NC1=O,-4.0,2.2,-2.4,i,71.8*[fluorescence artefact?]
Cc1cc2cc(C(c3nnnn3Cc3ccco3)N3CCc4ccccc4C3)c(=O)[nH]c2cc1C (centres undefined),62.7*,nt,1.4,+,nt
O=C(COC(=O)/C=C/c1ccco1)NCCN1C(=O)CSC1=O,nt,nt,7.7,nt,nt
COc1ccc(-c2csc(NC(=O)C3CC(=O)N(c4ccc5c(c4)OCCO5)C3)n2)cc1 (centres undefined),38.2,1.0,1.0,i,-0.2
CCCCn1c(N)c(N(CC)C(=O)c2c(C)noc2C)c(=O)[nH]c1=O,nt,nt,-2.7,nt,nt
SMILES,eIF4H inh,eIF4E-4G inh,MLLE-PAM2 inh,PABP polyA inh,14-3-3 Bad inh
CCOc1cc2c(C#N)c(N3CCOCC3)nc(N)c2c(N)n1,72.6*,5.1,6.7,+,-13.8
COc1ccc(NC(=O)c2ccc(NCCN3C(=O)CCC3=O)c([N+](=O)[O-])c2)cc1,?,9.2,-8.6,+,13.3
COC(=O)c1cc(C)[nH]c2c(C)cc3nc4ccccc4c3c12,-8.7,2.3,7.5,i,-3.0
O=C(CNC(=O)c1ccccc1)NCCc1nc2ccccc2[nH]1,-2.7,-1.1,-11.1,i,15.8
CCc1noc(C)c1C(=O)NNC(=O)COc1ccc(Br)cc1,-15.2,nt,-10.5,i,nt
CCc1nc2c(OCC(=O)C(C)(C)C)cccn2c1N(C)C(=O)COc1ccccc1,nt,nt,-29.0,nt,nt
Cc1ccsc1C(=O)N1CCC1(C)C(=O)NS(=O)(=O)c1ccccc1 (centres undefined),nt,nt,15.2,nt,nt
O=C1c2cccc3cc([N+](=O)[O-])cc(c23)C(=O)N1CCN1CCCC1,80.7,13.2,50.1*,i,29.7
O=c1c2ccccc2sn1-c1cc(S(=O)(=O)N2CCOCC2)ccc1N1CCOCC1,-3.4,70.5*,31.9,i,73.9*
CCc1nc2oc3cc(OC)ccc3c(=O)c2c(=O)n1Cc1ccco1,51.7*,2.2,-66.7,+,2.8
CCOc1ccc(-c2nnc(NC(=O)COc3ccccc3F)o2)cc1,nt,nt,5.2,nt,nt
Cc1cccc(NC2CNC(=O)NC2=O)c1 (centres undefined),nt,nt,-0.7,nt,nt
O=S(=O)(Nc1nc(-c2sccc2Cl)cs1)c1cc(Cl)ccc1Cl,10.7,9.0,25.6,i,87.5*
OC[C@H]1O[C@@H](n2cnc3c(Nc4ccccc4)ncnc32)[C@H](O)[C@@H]1O,+,-2.2,3.0,+,4.2
CC(=O)c1c(N2CCN(c3cccc(Cl)c3)CC2)nc(=S)n(-c2ccccc2)c1C,84.4*,4.7,7.4,+,-0.6
CCCN(C(=O)c1cn(C)c(=O)c2ccccc12)c1ccccc1C,-2.4,nt,15.6,i,nt
O=c1c2cc(Cl)ccc2[nH]c(=S)n1Cc1ccco1,9.5,-1.3,-74.5,i,-17.9
N#Cc1c(-c2ccncc2)c2c([nH]c1=S)CCCC2,-3.4,13.3,26.8,i,-8.8
CSc1nc(N)cc(=O)[nH]1,60.9,-2.9,11.3,+,-6.8
NS(=O)(=O)c1cccc(NC(=O)COC(=O)CSCc2ccccc2)c1,nt,nt,4.3,nt,nt
O=C(O)CSc1cc(NS(=O)(=O)c2ccc(Br)cc2)c2ccccc2c1O,5.6,nt,46.1*,i,nt
CCOC(=O)N1CCC(Nc2nc3ccccc3n3nnnc23)CC1,?,5.0,7.7,+,-10.0
COC(=O)c1ccc(C2C(C(=O)c3cc4ccccc4o3)=C(O)C(=O)N2c2cc(C)on2)cc1 (centres undefined),?,nt,-34.7,+,nt
N=c1c(S(=O)(=O)c2ccc(Br)cc2)cc2c(=O)n3ccccc3nc2n1Cc1ccccc1,39.2,nt,70.2,i,nt
O=C(NNC(=O)C1CCN(Cc2ccccc2)CC1)c1cccs1,-2.8,-0.5,-3.6,i,73.4*
SMILES,eIF4H inh,eIF4E-4G inh,MLLE-PAM2 inh,PABP polyA inh,14-3-3 Bad inh
CCN1C(=O)/C(=C2\SC(=S)N(CC3CCCO3)C2=O)c2ccccc21 (centres undefined),-2.5,7.2,nt,i,-2.7
O=C(Nc1ccc(S(=O)(=O)Nc2nccs2)cc1)c1nn(-c2ccccc2)ccc1=O,77.1*,nt,-35.5,i,nt
O=C(NN=C1CCCC1)c1ccccc1OCc1ccc(Cl)cc1,-1.2,-1.2,-2.4,i,-2.9
O=[N+]([O-])c1cc2c(cc1C=Nc1ccccc1)OCO2,33.4,2.2,-77.5,i,1.1
O=C(OCCN1CCOCC1)C(c1ccccc1)c1ccccc1,-14.2,-0.2,18.4,i,20.3
O=C(CN1C(=O)/C(=C/c2ccccc2F)Sc2ccccc21)NCC1CCCO1 (centres undefined),-2.9,nt,-0.4,i,nt
COc1ccc2c(-c3ccccc3)cc(N3CCOCC3)nc2c1,-1.1,18.0,3.3,i,85.7*[fluorescence artefact?]
